Assay [1] is described as follows: NCI Yeast Anticancer Drug Screen. Data for the rad50 strain (AID 155).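 Also: 0% = growth of vehicle-only cultures of the same strain.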 The settings on record: S. cerevisiae rad50 strain growth inhibition; at 50.0 µM; hits give high values. In a few lines: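 Readout: growth inhibition relative to vehicle-treated cultures. Compound exposure was carried out in a genetically defined yeast strain deficient in DNA damage repair.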

A short description of assay [2]: NCI Yeast Anticancer Drug Screen. Data for the mec2-1 strain (AID 157). The settings on record: S. cerevisiae mec2-1 strain, at 50.0 µM, hits give high values. In a few lines: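 Strain: mec2-1 (DNA repair/cell cycle alteration). Compound exposure, then growth measured; inhibition expressed relative to vehicle.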
Assay [3] in a line: NCI Yeast Anticancer Drug Screen. Data for the sgs1 mgt1 strain (AID 161).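 Also: 0% = growth of cultures given vehicle only.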 The settings on record: S. cerevisiae sgs1 mgt1 strain, at 50.0 µM, hits give high values. A digest of the protocol:
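Read-out: growth inhibition vs vehicle controls. Cells: mutant yeast strain deficient in DNA damage repair.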

Assay [4] in a line: NCI Yeast Anticancer Drug Screen. Data for the cln2 rad14 strain (AID 165).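 Also: 0% = growth equal to vehicle treated cultures.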 The following applies: S. cerevisiae cln2 rad14 strain, at 50.0 µM, hits give high values. A digest of the protocol:
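Compounds are applied to the cln2 rad14 yeast strain, and growth is then compared with that of vehicle-treated cultures to give inhibition.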

Assay [5] can be described thus: NCI Yeast Anticancer Drug Screen. Data for the bub3 strain (AID 167). The following applies: S. cerevisiae bub3 mutant strain, at 50.0 µM, hits give high values. In a few lines:
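Readout: yeast growth inhibition, expressed relative to vehicle-only wells. The test organism is a mutant strain from a panel with lesions in DNA repair or checkpoint genes.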

Assay [6] can be described thus: NCI Yeast Anticancer Drug Screen. Data for the mlh1 rad18 strain (AID 175). The following applies: S. cerevisiae mlh1 rad18 strain growth inhibition; at 50.0 µM; hits give high values. A digest of the protocol: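 Read-out is yeast growth inhibition, calculated against vehicle-only controls. The compound was applied to a strain engineered with DNA damage repair alterations.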

The structures appear in SMILES notation. Several values for one entry are separate records, joined by “and”; a condition that tells them apart may be missing. Identical values can stand only once. About 79,000 compounds went through this panel and 15% of them were active in at least one assay; those are over-represented in the sample as a whole. A number with no mark means an inactive call. Activity calls are given as the source filed them. Rule as the data show it: active = growth inhibition above about 70%; inactive = the rest.

For the compound `O=NN(CS(=O)(=O)O)c1ccccc1`, the growth inhibition in assay [1] is -5.9%; in assay [2] it was -3.05%; in assay [3], -1.6%; in assay [4], -29.2%; in assay [5], 6.4%; in assay [6] it was 0.4%.
Take `CCOC(=O)C(Cc1ccc(N(CCCl)CCCl)cc1)NC(=O)CNC(C)=O` (centres undefined): the growth inhibition in assay [1] is 2.4%; in assay [2] it was -7.85%; in assay [3] it was 14.7%; in assay [4] it was 1.45%; in assay [5], -10.4%; in assay [6], 10.3%.
On to `CC(=O)c1ccc([As](=O)(O)O)cc1`, for which the growth inhibition in assay [1] is -10.3%; in assay [2] it was -20.4%; in assay [3] it was -13.4%; in assay [4] it was -21.4%; in assay [5], -29.1%; in assay [6], -30.8%.
As for `CC(C)c1ccc(-n2c(=S)[nH]c3ccccc3c2=O)cc1`, the growth inhibition in assay [1] is -16.3%; in assay [2], -7%; in assay [3], -13.8%; in assay [4], -25%; in assay [5], -5.7%; in assay [6], 13.8%.
As for `O=C(COc1ccc(Cl)c(Cl)c1)Nc1ccc[n+](Cc2ccc(Cl)c(S(=O)(=O)F)c2)c1`, the growth inhibition was 98.2% (active) in assay [1]; 90.7% (active) in assay [2]; 95.3% (active) in assay [3]; 79.3% (active) in assay [4]; 78.2% (active) in assay [5]; 98.5% (active) in assay [6].
Turning to `CC(Cl)(Cl)[N+](=O)[O-]`, the growth inhibition is 33.7% in assay [1]; -22.5% in assay [2]; -8.05% in assay [3]; -60.1% in assay [4]; -10.2% in assay [5]; 21.1% in assay [6].
Consider `NNC(=O)NC(=O)NN`, for which the growth inhibition is 1.25% in assay [1]; 5.4% in assay [2]; 4.6% in assay [3]; -8.95% in assay [4]; -0.15% in assay [5]; 9.6% in assay [6].
For `[Cl][Pd]([Cl])([Cl])[Cl].[NH-]CC[NH-].[NH-]CC[NH-].[Pd+2]`, the growth inhibition in assay [1] is 28.7%; in assay [2] it was 16.9%; in assay [3], 32%; in assay [4], -3.5%; in assay [5], 26.4%; in assay [6], 54.7%.
As to `CC[P+](C#Cc1ccccc1)(c1ccccc1)c1ccccc1`, the growth inhibition is 85.8% (active) in assay [1]; 88.9% (active) in assay [2]; 89% (active) in assay [3]; 87.2% (active) in assay [4]; 87.4% (active) in assay [5]; 87.5% (active) in assay [6].
For `CN(C)P1P(N(C)C)P(N(C)C)P1N(C)C` (centres undefined), the growth inhibition was -25.4% in assay [1]; 9.75% in assay [2]; 2.2% in assay [3]; -58.7% in assay [4]; -7.5% in assay [5]; -1.2% in assay [6].
For the compound `COc1ccc2c3c([nH]c2c1)C(C)N(C)CC3` (centres undefined), the growth inhibition in assay [1] was 16.4%; in assay [2], 1.85%; in assay [3], -10.7%; in assay [4] it was -5.05%; in assay [5] it was 43.4%; in assay [6], -16.9%.
With `Nc1ncnc2c1ncn2C1OC(CO)C2NP(=O)(N(CCCl)CCCl)OC21` (centres undefined), the growth inhibition in assay [1] was 6.1% and 16.9%; in assay [2] it was -6.2% and 1.7%; in assay [3], -22.1% and -19.3%; in assay [4] it was -8.1% and 5.15%; in assay [5] it was -6.15% and -15.6%; in assay [6], -38% and -8.55%.
Consider `C/C1=N\NC(=O)c2ccccc2C(=O)N/N=C(\C)c2cccc1n2.O=[N+]([O-])[O-].[Zn+2]`, for which the growth inhibition was -8.85% in assay [1]; -7.3% in assay [2]; -10.2% in assay [3]; 5.8% in assay [4]; -38% in assay [5]; -5.05% in assay [6].
For the compound `CCOC(CNCc1cccnc1)OCC`, the growth inhibition is -20.7% in assay [1]; -10.6% in assay [2]; -23.6% in assay [3]; 5.9% in assay [4]; -13.7% in assay [5]; -17.3% in assay [6].
Take `CC1C(=O)OC2CC[N+]3([O-])CC=C(COC(=O)C(C)(O)C1(C)O)C23` (centres undefined): the growth inhibition in assay [1] is -0.6%; in assay [2], -37.2%; in assay [3], -14.7%; in assay [4] it was -5.25%; in assay [5] it was -9.25%; in assay [6] it was -84.4%.
`CC(C)C(Br)C(N)=O` (centres undefined): the growth inhibition in assay [1] was -36.1%; in assay [2], -31.1%; in assay [3], 9.75%; in assay [4], -24.6%; in assay [5] it was -2.85%; in assay [6] it was -14.8%.
In the case of `O=C(NC1CC1)c1c(O)[nH]c(=S)[nH]c1=O`, the growth inhibition in assay [1] is -3%; in assay [2] it was -8.2%; in assay [3], -12.8%; in assay [4] it was 16.6%; in assay [5] it was -6.15%; in assay [6] it was -17.1%.
`CS(=O)(=O)CS(=O)(=O)OCCF`: the growth inhibition is 5% in assay [1]; -12.4% in assay [2]; -10.6% in assay [3]; -9.55% in assay [4]; -29% in assay [5]; -33.2% in assay [6].
On to `CN(C/C=C/CN(C)N=O)N=O`, for which the growth inhibition was 10.1% in assay [1]; 2.05% in assay [2]; 3.75% in assay [3]; -16.9% in assay [4]; 20.4% in assay [5]; 1.05% in assay [6].
